This is an account of results in PubChem BioAssay (Tox21).

Unmarked numbers belong to inactive results. Calls of active or inactive are those of the source. Calls come from the whole dose curve; as a rule, active = well fitted curve in the direction sought with a large enough effect in the repeat runs; inconclusive = weak or mixed curves; inactive = flat fitted curve, though single readings scatter.
% is set by controls: 0 for no effect and ±100 for the full control effect.

The first experiment can be described thus: qHTS assay to test for compound auto fluorescence at 590 nm (red) in HepG2 cells (AID 720674). Conditions: HepG2 autofluorescence, red 540/590 nm, 1 h; series mostly up to 91.3 µM; fluorescence, relative to Rose Bengal: at the top concentration. In a few lines:
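Compound auto-fluorescence is scored relative to Rose Bengal sodium, measured at 540/590 nm in live HepG2 cultures after 1 hr compound contact (37 C, 5% CO2).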
For `CN(CC1(C)CCCO1)S(=O)(=O)c1ccc(Cl)c(S(N)(=O)=O)c1` (stereo not drawn), the “fluorescence, relative to Rose Bengal” value is 0.117% [at 46 µM].

In the case of `CCCCCOc1ccc(C2SC(=O)NC2=O)cc1OCC` (stereo not drawn), the “fluorescence, relative to Rose Bengal” value was 0.313% [at 46 µM].

On to `CCCCNCCCC`, for which the “fluorescence, relative to Rose Bengal” value was 0.211%.

As to `CC(C)c1ccccc1`, the “fluorescence, relative to Rose Bengal” value is -0.0592% [at 95.7 µM].

In the case of `CC/C=C\CCOC(=O)C(C)C`, the “fluorescence, relative to Rose Bengal” value is -0.0403%.

With `CCC1(C)NC(=O)NC1=O` (stereo not drawn), the “fluorescence, relative to Rose Bengal” value was 0.104%.

On to `Cc1cc(S(=O)(=O)O)c(N)cc1Cl`, for which the “fluorescence, relative to Rose Bengal” value is 0.0942%.

On to `COc1cc(N)c(Cl)cc1C(=O)NC1CCN(Cc2ccccc2)CC1`, for which the fluorescence, relative to Rose Bengal was -0.629% [at 18.6 µM].

In the case of `CCOC(=O)C1CC(=O)C(=C(O)C2CC2)C(=O)C1` (stereo not drawn), the “fluorescence, relative to Rose Bengal” value was -0.131%.

As for `O=S(=O)(O)C(F)(F)F`, the “fluorescence, relative to Rose Bengal” value was 0.208%.

As to `O=c1[nH]cnc2c1ncn2[C@@H]1O[C@H](CO)[C@@H](O)[C@H]1O`, the “fluorescence, relative to Rose Bengal” value is 0.0832% [at 46 µM].

Turning to `Cc1cc(NS(=O)(=O)c2ccc(N)cc2)nc(C)n1`, the “fluorescence, relative to Rose Bengal” value is -0.0028% [at 46 µM].

As to `CC(C)CCCCCCc1ccc(OCCOCCO)cc1`, the “fluorescence, relative to Rose Bengal” value is 0.048% [at 95.7 µM].

In the case of `CC1(C)S[C@@H]2[C@H](NC(=O)C(C(=O)O)c3ccccc3)C(=O)N2[C@H]1C(=O)O` (stereo partly drawn), the “fluorescence, relative to Rose Bengal” value was -0.243% [at 46 µM].

In the case of `CCCCCCCCOC(=O)CCCCCCCCC(=O)OCCCCCCCC`, the “fluorescence, relative to Rose Bengal” value is 0.0067%.

For the molecule `O=C1C=CC(=O)O1`, the “fluorescence, relative to Rose Bengal” value was 0.06% [at 95.7 µM].

A short description of the next experiment: qHTS assay to test for compound auto fluorescence at 535 nm (green) in HepG2 cells (AID 720675). Conditions: green autofluorescence 485/535 nm, 1 h; series mostly up to 91.3 µM; fluorescence, % of fluorescein control: at the top concentration. On the technique in general: Quantitative high-throughput screening tests each substance at several concentrations.
Take `COc1nc(C)nc(NC(=O)NS(=O)(=O)c2ccccc2OCCCl)n1`: the “fluorescence, % of fluorescein control” value was 0.112%.

With `CCCCNC(=S)NCCCC`, the “fluorescence, % of fluorescein control” value is 0.0539%.

As for `CC(C)(C)c1cccc(O)c1`, the “fluorescence, % of fluorescein control” value is -0.0465%.

With `O=C1CCC(C2CCCCC2)CC1`, the “fluorescence, % of fluorescein control” value was 0.124%.

Regarding `COC(=O)c1ccc2cc(C(=O)OC)ccc2c1`, the fluorescence, % of fluorescein control is -0.0327% [at 18.6 µM].

`CCCc1c2oc(C(=O)O)cc(=O)c2cc2c(=O)cc(C(=O)O)n(CC)c12`: the “fluorescence, % of fluorescein control” value is -0.0865% [at 46 µM].

As for `CC(CNC1CCCCC1)OC(=O)c1ccccc1` (stereo not drawn), the fluorescence, % of fluorescein control is 0.0399% [at 18.6 µM].

As to `CC(C)OC(C)C`, the “fluorescence, % of fluorescein control” value is -0.0584% [at 95.7 µM].

In the case of `OCCN(CCO)c1ccccc1`, the “fluorescence, % of fluorescein control” value is 0.0423%.

Take `O=C(C(Cl)Cl)N1CCOC12CCCCC2`: the “fluorescence, % of fluorescein control” value is 0.0303%.

Consider `CCCCCCCCCC#N`, for which the “fluorescence, % of fluorescein control” value was -0.007%.

For the molecule `CCOC(=O)C(Br)c1ccccc1` (stereo not drawn), the “fluorescence, % of fluorescein control” value was 0.024%.

With `C[C@@H](N)C(=O)O`, the “fluorescence, % of fluorescein control” value is -0.0507% [at 46 µM].

Consider `O=C1N(c2ccccc2)c2ccccc2C1(Cc1ccncc1)Cc1ccncc1`, for which the “fluorescence, % of fluorescein control” value is 0.0058% [at 46 µM].

On to `Cc1ccsc1C(=CCCN1CCC[C@@H](C(=O)O)C1)c1sccc1C`, for which the “fluorescence, % of fluorescein control” value was -0.0102% [at 46 µM].

As to `C=CCc1cc(OC)c(O)c(C(=O)NCCO)c1`, the “fluorescence, % of fluorescein control” value was -0.19% [at 46 µM].

Turning to `CCc1cc(Cl)c(OC)c(C(=O)NC[C@@H]2CCCN2CC)c1O`, the molecule was classed as inactive.

Take `CCCCOc1cc(C(=O)NCCN(CC)CC)c2ccccc2n1`: the fluorescence, % of fluorescein control is 0.0079% [at 18.6 µM].

Take `CCC(=O)O[C@]1(C(=O)SCF)[C@H](C)C[C@H]2[C@@H]3C[C@H](F)C4=CC(=O)C=C[C@]4(C)[C@@]3(F)[C@@H](O)C[C@@]21C`: the fluorescence, % of fluorescein control is 0.0108% [at 18.6 µM].

For the molecule `NNS(=O)(=O)c1ccc(Oc2ccc(S(=O)(=O)NN)cc2)cc1`, the “fluorescence, % of fluorescein control” value is 0.107%.

As to `CN(CC1(C)CCCO1)S(=O)(=O)c1ccc(Cl)c(S(N)(=O)=O)c1` (stereo not drawn), the “fluorescence, % of fluorescein control” value was -0.162% [at 46 µM].

On to `CCCCCOc1ccc(C2SC(=O)NC2=O)cc1OCC` (stereo not drawn), for which the “fluorescence, % of fluorescein control” value was 0.176% [at 46 µM].

`CCCCNCCCC`: the “fluorescence, % of fluorescein control” value is 0.0564%.

Consider `CC(C)c1ccccc1`, for which the “fluorescence, % of fluorescein control” value was 0.103% [at 95.7 µM].

For `CC/C=C\CCOC(=O)C(C)C`, the “fluorescence, % of fluorescein control” value is 0.0054%.

As to `CCC1(C)NC(=O)NC1=O` (stereo not drawn), the “fluorescence, % of fluorescein control” value was -0.0146%.

On to `Cc1cc(S(=O)(=O)O)c(N)cc1Cl`, for which the “fluorescence, % of fluorescein control” value is 0.0004%.

Regarding `COc1cc(N)c(Cl)cc1C(=O)NC1CCN(Cc2ccccc2)CC1`, the fluorescence, % of fluorescein control is 0.0143% [at 18.6 µM].

For `CCOC(=O)C1CC(=O)C(=C(O)C2CC2)C(=O)C1` (stereo not drawn), the “fluorescence, % of fluorescein control” value was -0.0988%.

Regarding `O=S(=O)(O)C(F)(F)F`, the “fluorescence, % of fluorescein control” value was -0.0956%.

Regarding `O=c1[nH]cnc2c1ncn2[C@@H]1O[C@H](CO)[C@@H](O)[C@H]1O`, the “fluorescence, % of fluorescein control” value is -0.202% [at 46 µM].

On to `Cc1cc(NS(=O)(=O)c2ccc(N)cc2)nc(C)n1`, for which the “fluorescence, % of fluorescein control” value is -0.0868% [at 46 µM].

As for `CC(C)CCCCCCc1ccc(OCCOCCO)cc1`, the “fluorescence, % of fluorescein control” value is -0.0076% [at 95.7 µM].

Turning to `CC1(C)S[C@@H]2[C@H](NC(=O)C(C(=O)O)c3ccccc3)C(=O)N2[C@H]1C(=O)O` (stereo partly drawn), the “fluorescence, % of fluorescein control” value is 0.133% [at 46 µM].

For `CCCCCCCCOC(=O)CCCCCCCCC(=O)OCCCCCCCC`, the “fluorescence, % of fluorescein control” value was 0.045%.

On to `O=C1C=CC(=O)O1`, for which the “fluorescence, % of fluorescein control” value was 0.0148% [at 95.7 µM].

A short description of another experiment: qHTS assay to test for compound auto fluorescence at 460 nm (blue) in HEK293 cells (AID 720678). Conditions: blue autofluorescence 405/460 nm; series mostly up to 91.3 µM; fluorescence, % of triamterene: at the top concentration. In a few lines:
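HEK293 cells (2,000 per well, medium with 10% dialyzed FBS) attached for 4-5 hr at 37C, then received compound and stood overnight at 37C, 5% CO2. Blue fluorescence was read at Ex/Em 405/460 nm and expressed relative to triamterene.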
On to `COc1nc(C)nc(NC(=O)NS(=O)(=O)c2ccccc2OCCCl)n1`, for which the “fluorescence, % of triamterene” value was 0.108%.

On to `CCCCNC(=S)NCCCC`, for which the “fluorescence, % of triamterene” value is -0.262%.

`CC(C)(C)c1cccc(O)c1`: the “fluorescence, % of triamterene” value is 0.197%.

For `O=C1CCC(C2CCCCC2)CC1`, the “fluorescence, % of triamterene” value is 0.0387%.

Turning to `COC(=O)c1ccc2cc(C(=O)OC)ccc2c1`, the fluorescence, % of triamterene was -0.0093% [at 18.6 µM].

Consider `CCCc1c2oc(C(=O)O)cc(=O)c2cc2c(=O)cc(C(=O)O)n(CC)c12`, for which the “fluorescence, % of triamterene” value was 0.484% [at 46 µM].

`CC(CNC1CCCCC1)OC(=O)c1ccccc1` (stereo not drawn): the fluorescence, % of triamterene is 0.0231% [at 18.6 µM].

For `CC(C)OC(C)C`, the “fluorescence, % of triamterene” value was 0.0485% [at 95.7 µM].

Consider `OCCN(CCO)c1ccccc1`, for which the “fluorescence, % of triamterene” value was 0.0531%.

For `O=C(C(Cl)Cl)N1CCOC12CCCCC2`, the “fluorescence, % of triamterene” value is 0.247%.

In the case of `CCCCCCCCCC#N`, the “fluorescence, % of triamterene” value is -0.115%.

In the case of `CCOC(=O)C(Br)c1ccccc1` (stereo not drawn), the “fluorescence, % of triamterene” value is -0.129%.

As to `C[C@@H](N)C(=O)O`, the “fluorescence, % of triamterene” value was -0.023% [at 46 µM].

`O=C1N(c2ccccc2)c2ccccc2C1(Cc1ccncc1)Cc1ccncc1`: the “fluorescence, % of triamterene” value is -0.0041% [at 46 µM].

For the molecule `Cc1ccsc1C(=CCCN1CCC[C@@H](C(=O)O)C1)c1sccc1C`, the “fluorescence, % of triamterene” value was 0.296% [at 46 µM].

Consider `C=CCc1cc(OC)c(O)c(C(=O)NCCO)c1`, for which the “fluorescence, % of triamterene” value is -0.0094% [at 46 µM].

As for `CCc1cc(Cl)c(OC)c(C(=O)NC[C@@H]2CCCN2CC)c1O`, the molecule was called inactive.

Take `CCCCOc1cc(C(=O)NCCN(CC)CC)c2ccccc2n1`: the fluorescence, % of triamterene was -0.0164% [at 18.6 µM].

Consider `CCC(=O)O[C@]1(C(=O)SCF)[C@H](C)C[C@H]2[C@@H]3C[C@H](F)C4=CC(=O)C=C[C@]4(C)[C@@]3(F)[C@@H](O)C[C@@]21C`, for which the fluorescence, % of triamterene is 0.0153% [at 18.6 µM].

Turning to `NNS(=O)(=O)c1ccc(Oc2ccc(S(=O)(=O)NN)cc2)cc1`, the “fluorescence, % of triamterene” value is 0.023%.

Turning to `CN(CC1(C)CCCO1)S(=O)(=O)c1ccc(Cl)c(S(N)(=O)=O)c1` (stereo not drawn), the “fluorescence, % of triamterene” value is 0.0895% [at 46 µM].

In the case of `CCCCCOc1ccc(C2SC(=O)NC2=O)cc1OCC` (stereo not drawn), the “fluorescence, % of triamterene” value is 0.0585% [at 46 µM].

For `CCCCNCCCC`, the “fluorescence, % of triamterene” value is 0.548%.

For the molecule `CC(C)c1ccccc1`, the “fluorescence, % of triamterene” value is -0.219% [at 95.7 µM].

Turning to `CC/C=C\CCOC(=O)C(C)C`, the “fluorescence, % of triamterene” value was -0.0971%.

With `CCC1(C)NC(=O)NC1=O` (stereo not drawn), the “fluorescence, % of triamterene” value was -0.0273%.

For the molecule `Cc1cc(S(=O)(=O)O)c(N)cc1Cl`, the “fluorescence, % of triamterene” value is -0.0821%.

Consider `COc1cc(N)c(Cl)cc1C(=O)NC1CCN(Cc2ccccc2)CC1`, for which the fluorescence, % of triamterene was 0.111% [at 18.6 µM].

As for `CCOC(=O)C1CC(=O)C(=C(O)C2CC2)C(=O)C1` (stereo not drawn), the “fluorescence, % of triamterene” value is 0.0206%.

As for `O=S(=O)(O)C(F)(F)F`, the “fluorescence, % of triamterene” value was -0.0526%.

Consider `O=c1[nH]cnc2c1ncn2[C@@H]1O[C@H](CO)[C@@H](O)[C@H]1O`, for which the “fluorescence, % of triamterene” value was 0.0473% [at 46 µM].

On to `Cc1cc(NS(=O)(=O)c2ccc(N)cc2)nc(C)n1`, for which the “fluorescence, % of triamterene” value is -0.204% [at 46 µM].

With `CC(C)CCCCCCc1ccc(OCCOCCO)cc1`, the “fluorescence, % of triamterene” value is -0.164% [at 95.7 µM].

For `CC1(C)S[C@@H]2[C@H](NC(=O)C(C(=O)O)c3ccccc3)C(=O)N2[C@H]1C(=O)O` (stereo partly drawn), the “fluorescence, % of triamterene” value was -0.0865% [at 46 µM].

For `CCCCCCCCOC(=O)CCCCCCCCC(=O)OCCCCCCCC`, the “fluorescence, % of triamterene” value was -0.182%.

Regarding `O=C1C=CC(=O)O1`, the “fluorescence, % of triamterene” value was 0.007% [at 95.7 µM].
